From PubChem
Many of the other results were omitted from the sample, so hits are more common in it than they were.
PKM2 inhibitor: PKM2 (human) enzyme inhibition | purified PKM2, ATP generation, Kinase-Glo luminescence | Potency, µM (series often up to 57.5 µM), for the others: at the top dose activity change, negative = inhibition, usual class: inhibitors | 260,000 tested, 0.058% active; active = well fitted inhibition curve with a large enough effect; also: nearly all actives have a fitted effect of over 60% in size
Target sequence (P14618 whole entry, looked up): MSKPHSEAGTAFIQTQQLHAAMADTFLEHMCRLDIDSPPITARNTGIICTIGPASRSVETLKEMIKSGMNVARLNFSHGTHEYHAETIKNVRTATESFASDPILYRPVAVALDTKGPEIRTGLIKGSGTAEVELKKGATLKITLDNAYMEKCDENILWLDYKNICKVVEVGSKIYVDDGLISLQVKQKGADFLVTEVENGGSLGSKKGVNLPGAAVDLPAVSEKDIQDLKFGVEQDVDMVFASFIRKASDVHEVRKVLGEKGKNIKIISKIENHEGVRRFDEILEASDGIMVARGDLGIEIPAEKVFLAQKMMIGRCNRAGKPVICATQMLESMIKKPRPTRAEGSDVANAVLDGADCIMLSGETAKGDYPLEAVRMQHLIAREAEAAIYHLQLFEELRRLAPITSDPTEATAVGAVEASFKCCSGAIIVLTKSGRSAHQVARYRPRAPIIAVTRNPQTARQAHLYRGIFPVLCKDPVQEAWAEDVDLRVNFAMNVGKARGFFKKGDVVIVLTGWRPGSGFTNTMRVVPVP
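Enzyme run at intermediate activity with final 0.1 mM ADP, 0.5 mM PEP (50 mM imidazole pH7.2, 50 mM KCl, 7 mM MgCl2), incubated 1 h at r.t. ATP formed read by Kinase-Glo luminescence, normalized to no-enzyme (full inhibition) and uninhibited wells.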
Active calls of the source: *; [ ] = another dose, or the depositor's remark. Potency is read from the fitted curve at half-maximal effect.

SMILES	PKM2 inhibitor
Cc1ccc(C(=O)N/C(=C\c2cn(S(=O)(=O)N(C)C)c3ccccc23)C(=O)NCCN2CCOCC2)cc1	56%
Cc1cccc(C)c1NC(=O)C1CCCN1S(=O)(=O)c1ccc2c(c1)n(C)c(=O)c(=O)n2C (stereo unspecified)	6%
CCOC(=O)C(Cc1ccccc1)C(=O)Nc1nccs1 (stereo unspecified)	45%
COc1ccc(CNC(=O)C(c2ccc(C)o2)N(Cc2cccs2)C(=O)Cc2cccs2)cc1 (stereo unspecified)	62%
Cc1ccsc1C(=O)N/N=C/c1ccc2c(c1)OCO2	13µM*
Cc1cc(C)c(NC(=O)NC(=O)c2cccc(F)c2)c(C)n1	31%
COc1cc(CC2COC(c3ccc(O)c(OC)c3)C2COC(C)=O)ccc1O (stereo unspecified)	38%
Cc1ccc(-c2cc(C(=O)Nc3ccccc3C)c3ccccc3n2)o1	43%
O=C(O)CCc1ccc(-c2cccs2)n1CCc1ccccc1	62%
CCOC(=O)c1c(-c2ccc(C)o2)csc1NC(=S)NC(=O)c1cccs1	37%
O=C(C1CC1)N1CCN(S(=O)(=O)c2ccc3c(c2)OCCO3)CC1	33%
O=c1[nH]c(CN2CCN(c3ccc(O)cc3)CC2)nc2scc(-c3ccc(Cl)cc3)c12	95%
Cc1ccccc1NC(=O)c1cnn(-c2ccccc2)c1C	-12%
Cc1ccc2nc(-c3ccccc3)cn2c1	14µM*
COc1ccc(-c2cc3nc(C)n(N)c(=O)c3s2)cc1	4µM*
Cc1ccc(NC2=C(CC(=O)O)C(c3ccccc3)N(c3ccc(C)cc3)C2=O)cc1 (stereo unspecified)	35%
COc1ccc(-c2csc(NC(=O)c3cccs3)c2C(=O)O)cc1OC	22µM*
O=C(Nc1ccccc1)c1cc2ccccc2o1	11µM*
Cc1cc(O)ccc1NS(=O)(=O)c1ccc2c3c(cccc13)C(=O)N2	59%
CN(C)c1ccc(N=Nc2nc3ccccc3n2C)cc1	16µM*
Cc1nc2ccc(N=NN(C)C)cc2[nH]1	62%
Cc1cnc(NC(=O)C2(c3ccccc3)CC2)s1	30%
COc1ccc(-c2ccc(=O)n(CC(=O)Nc3cccc(O)c3)n2)cc1OC	53%
NC(=O)c1ccccc1N/C=C/C(=O)c1ccccc1	11µM*
O=C(O)/C=C/C(=O)c1ccc2c(c1)NC(=O)CO2	40%
SMILES	PKM2 inhibitor
Nc1ccc2nc(Cc3ccccc3)[nH]c2c1	80%
CCS(=O)(=O)N1CCN(S(=O)(=O)c2ccc3c(c2)OCCO3)CC1	62%
COc1ccc([C@]23Cc4ccccc4C(O2)C2=C(CC(C)(C)CC2=O)O3)cc1	56%[11.5 µM]
CCOc1cc(/C=C\[N+](=O)[O-])ccc1OCC(=O)Nc1ccccc1C	42%
CN(Cc1ccccc1)C(=O)COC(=O)c1cc(NS(=O)(=O)c2cccs2)ccc1O	59%
c1ccc(-c2noc(-c3ccc4c(c3)OCO4)n2)nc1	8.9µM*
NC(=O)CC(NC(=O)Cc1ccc(Br)cc1)c1ccc(NCCc2ccc(F)cc2)c([N+](=O)[O-])c1 (stereo unspecified)	43%
Cc1ccc(-c2cc(-c3ccc(Cl)cc3)c(C#N)c(N)n2)o1	58%
Cc1sc2nc(CN(Cc3cccs3)C(=O)C3CC3)[nH]c(=O)c2c1C	36%
Cc1ccc(-c2csc(Nc3ccc(S(N)(=O)=O)cc3)n2)o1	89%
Fc1ccc(-n2ncc3c(SCc4cccnc4)ncnc32)cc1	40%
CC(C)(C)C(=O)Nc1ccc(-c2csnn2)cc1	33%
Cc1cccc(NS(=O)(=O)c2cc3c(cc2C)n(C)c(=O)c(=O)n3C)c1	85%
COc1ccccc1/C=C1\SC(=S)N(CCC(=O)Nc2cccc(O)c2)C1=O	37%
Cc1ccc(-n2nc(-c3ccco3)cc2C(=O)O)c(C)c1	60%
O=C(COc1ccc(Cl)cc1Cl)NCC(=O)N/N=C/c1c[nH]c2ccccc12	47%
CNc1nc(-c2ccccc2)[n+](-c2ccc(C)cc2)s1	10µM*
CC(C)c1ccc(CN2CC(C(=O)Nc3ccccc3)CC2=O)cc1 (stereo unspecified)	2%
COC(=O)c1ccc(C(=O)OC)c(NC(=O)CSc2cccc[n+]2[O-])c1	39%
CCCCCCCN1CCC(=O)N([C@H](CO)c2ccccc2)CC1	31%
Cc1ccc(-c2cc(-c3ccc(F)cc3)c(C#N)c(N)n2)o1	48%
CCOC(=O)c1c(-c2ccccc2)csc1NC(=O)CSc1nnc(C)s1	60%
CC(/C=C/c1ccco1)=N\NC(=O)COc1ccc(C)c(C)c1	34%
CCCCc1ccc(/C=C2\C(=O)c3ccccc3C(O)=C2C(=O)OCC)cc1	45%
Cc1noc(C)c1S(=O)(=O)N1CCC(C(=O)Nc2ccccn2)CC1	39%
SMILES	PKM2 inhibitor
O=[N+]([O-])c1cccc(/C=N/NC2=NS(=O)(=O)c3ccccc32)c1	49%
O=S(=O)(Nc1nc2ccc(Cl)cc2s1)c1cccs1	68%
Cc1nc([N+](=O)[O-])cn1CC(O)c1ccc(-c2ccccc2)cc1 (stereo unspecified)	-6%
CCOc1ccc2nc(/N=C/c3c(C)[nH]n(-c4ccc(C)cc4)c3=O)sc2c1	13µM*
CC(=O)c1sc(NC(=O)c2ccc(Cn3cc(Br)cn3)o2)nc1C	69%
Cc1cc2cc(CNC(=O)c3ccc(C)c([N+](=O)[O-])c3)ccc2[nH]1	32%
O=C(Nc1ccc(N2CCOCC2)c(Cl)c1)c1ccc(-n2cnnc2)cc1Cl	43%
Cc1ccc(NC(=O)COC(=O)CNC(=O)c2ccc3ccccc3c2)c([N+](=O)[O-])c1	33%
Cc1n[nH]c(=O)c2c(NC(=O)CSc3nc4ccccc4c(=O)n3CCCO)oc(C)c12	50%
COc1cc(/C=N/NC(=O)C2c3ccccc3Oc3ccccc32)ccc1O	66%
CC(=O)c1ccc(S(=O)(=O)N2CCN(C(=O)CSc3ccc(F)cc3)CC2)cc1	59%
COc1ccc(NC(=O)c2cc([N+](=O)[O-])ccc2O)cc1	16µM*
O=C1/C(=C/Nc2ccc3c(c2)OCO3)CCc2ccccc21	25µM*
CNC(=S)N1CCN(S(=O)(=O)c2ccc3ccccc3c2)CC1	87%
Cc1ccc(CC2CC(=O)N(Cc3ccco3)C2=O)cc1 (stereo unspecified)	30%
COc1ccccc1CNC(=O)COC(=O)[C@H](Cc1c[nH]c2ccccc12)NC(=O)c1cccs1	27%
Cn1c(Cn2cnc3ccccc32)nc2ccccc21	59%
O=S(=O)(c1ccccc1)C1(C2CC(c3ccccc3)=NO2)CC(O)C1 (stereo unspecified)	0%
COc1cc(N2C(=O)C=CC2=O)c(OC)cc1Cl	121%
O=C(Nc1ccc(-n2cc(Br)cn2)cc1)c1ccncc1	32%
O=C1C=CC(=O)N1c1ccc(Sc2ccc([N+](=O)[O-])cc2)cc1	115%
NNC(=O)c1nn(-c2ccc(Cl)cc2)cc1O	40%
Cc1ccc(-c2nc3ncccn3c2Nc2ccccc2C)o1	69%
COc1ccc(/C=C/C(=O)NCCNC(=O)c2ccccc2)cc1OC	38%
Cc1nc(NC(=O)c2ccco2)sc1C(=O)O	13µM*
SMILES	PKM2 inhibitor
Cc1ccc(N2C(=O)C3C4C=CC(CNC(=S)Nc5cccc(Cl)c5)(O4)C3C2=O)cc1 (stereo unspecified)	38%
COc1ccc(NN=Nc2nc3c([nH]2)c(=O)n(C)c(=O)n3C)cc1	30%
CC(=O)Nc1ccc(-n2nnnc2SCC(=O)Nc2cccc(NC(=O)c3ccco3)c2)cc1	43%
CCN1/C(=C/c2ccc3ccccc3[n+]2CC)C=Cc2ccccc21	14µM*
COc1ccc2nc3c(cc2c1)Cc1ccccc1-3	14µM*
O=C(/C=C/c1ccccc1[N+](=O)[O-])Nc1cccnc1	47%
COc1ccc(-c2ccc(SC)nn2)cc1	10µM*
